According to ChEMBL document CHEMBL3988442, “University of Dundee, Small-Polar-MMV Screening Library” (2021):
Out of some 53,000 compounds screened, about 900 (1.7%) showed an effect of 50% or more. The entries come from a sample that favours strong results as a whole.

Test system: Mycobacterium tuberculosis
Experiment: Cornell - Phenotypic assay to identify agents that inhibit growth of Mycobacterium tuberculosis
Format: functional
Parameters: scale not given: direction of the effect not stated beside the values
Details: 10 mM as filed; unlikely as a test dose

**Q.** For CSC(C)CCN(Cc1ccccn1)Cc1sccc1C (stereo not drawn), which “Percent Effect” value is on record?
**A.** The value was 52.37%.

**Q.** Which “Percent Effect” value does the source give for CCC(=O)NC(Cc1cc(N(C)C)nc(C2CC2)n1)c1ccccc1 (stereo not drawn) here?
**A.** Its value is 47.48%.

**Q.** For COc1c(C)cnc(CN2CCCC2c2noc(C)n2)c1C (stereo not drawn), which “Percent Effect” value is on record?
**A.** Its value is -16.92%.

**Q.** How did the “Percent Effect” value turn out when CCN1CCN(c2ccc(NC(=O)CC(C)C)c(C)c2)CC1 was run?
**A.** The value was -22.64%.

**Q.** With CN1CCCC(c2cccc(-c3cccc(C(F)(F)F)c3)n2)C1 (stereo not drawn) as the compound, how does the “Percent Effect” value read?
**A.** Its value is 30.4%.

**Q.** CC(C)CC(=O)N1CC(=O)N(Cc2ccco2)CC(O)C1 (stereo not drawn) was tested. Which “Percent Effect” value did it give?
**A.** Its value is -16.35%.

**Q.** For Cc1[nH]ccc1C(=O)N1CCOCC12CCCC2, which “Percent Effect” value is on record?
**A.** Its value is 102.6%.

**Q.** Which “Percent Effect” value does the source give for COCCN(C)Cc1cn(C)nc1-c1ccc2c(c1)OCCO2 here?
**A.** Its value is -52.38%.

**Q.** How did the “Percent Effect” value turn out when c1ccc(-c2cc(CN3C[C@@H]4CC[C@H](C3)N(CC3CCC3)C4)on2)cc1 was run?
**A.** The value was 96.75%.

**Q.** CCc1nnc2n1CCN(C(=O)CN(C)C1CC1)C2 was tested. Which “Percent Effect” value did it give?
**A.** Its value is -12.51%.

**Q.** How did the “Percent Effect” value turn out when CC1c2ccc(F)cc2CCN1C(=O)c1[nH]c(=O)[nH]c(=O)c1N (stereo not drawn) was run?
**A.** The value was 102.4%.

**Q.** With Oc1ccc(N(CCc2ccccc2)CCn2cncn2)cc1 as the compound, how does the “Percent Effect” value read?
**A.** The value was 107%.

**Q.** Which “Percent Effect” value does the source give for CCOCc1cccc(NC(=O)C2COCCO2)c1 (stereo not drawn) here?
**A.** The value was -0.8336%.

**Q.** For Cc1ccc(-c2nnc(CN3CCn4c(nnc4C4CC4)C3)o2)cc1, which “Percent Effect” value is on record?
**A.** Its value is 2.899%.

**Q.** CC(C)c1noc(CCNC(=O)N2CCN(c3cccs3)CC2)n1 was tested. Which “Percent Effect” value did it give?
**A.** The value was 4.976%.

**Q.** How did the “Percent Effect” value turn out when CS(=O)(=O)N1CCO[C@@H]2CN(C(=O)C3CC(F)(F)C3)C[C@@H]2C1 was run?
**A.** The value was -22.45%.

**Q.** For CS(=O)(=O)NCCNCc1ccc(Br)s1.Cl, which “Percent Effect” value is on record?
**A.** The value was -4.859%.

**Q.** How did the “Percent Effect” value turn out when CCN1CCN(C(=O)c2cc(-c3ccc(C)o3)n[nH]2)[C@H]2CS(=O)(=O)C[C@H]21 was run?
**A.** Its value is -0.2092%.

**Q.** Which “Percent Effect” value does the source give for CC(C)(C)NC(=O)N1CCCn2nc(C(=O)Nc3ccccc3)cc2C1 here?
**A.** Its value is 16.42%.

**Q.** Cc1cccc(NC2CCN(C(=O)Nc3ccc(F)c(F)c3)CC2)n1 was tested. Which “Percent Effect” value did it give?
**A.** The value was 108.1%.

**Q.** CSC(C)C(=O)N1CCCN(Cc2nccn2C)CC1 (stereo not drawn) was tested. Which “Percent Effect” value did it give?
**A.** The value was -38.31%.

**Q.** For CC(C)CCc1n[nH]c(C(=O)O)c1Cl, which “Percent Effect” value is on record?
**A.** The value was -0.9753%.

**Q.** For c1ccc(COC2CCN(c3cncc(-n4cccn4)n3)CC2)cc1, which “Percent Effect” value is on record?
**A.** The value was 60.34%.

**Q.** For O=C(CN(Cc1ccccc1)CC1CCOCC1)NC(=O)NC1CC1, which “Percent Effect” value is on record?
**A.** Its value is 16.06%.

**Q.** With Cc1[nH]/c(=N/C(=O)Cn2nc(N3CCOCC3)ccc2=O)sc1C as the compound, how does the “Percent Effect” value read?
**A.** Its value is -3.782%.

**Q.** For CC(C)c1ncc(CN2CCOC(C(=O)Nc3ccccc3)C2)cn1 (stereo not drawn), which “Percent Effect” value is on record?
**A.** Its value is -3.657%.

**Q.** Which “Percent Effect” value does the source give for CCCC(NC(=O)c1occc1C)c1nnn[nH]1 (stereo not drawn) here?
**A.** Its value is -83.42%.

**Q.** How did the “Percent Effect” value turn out when Cc1cc(NC(=O)NCc2nccn2C)ccc1OC(C)C was run?
**A.** Its value is 35.97%.
